{"source": "ChEMBL document CHEMBL4513141", "about": "“CO-ADD screening of NIH (USA) - Clinical Collection” (2021)", "note": "Results with a measured potency or affinity are listed apart.", "data": [{"test_system": "Cryptococcus neoformans", "conditions": "Concentration 20 uM; ASSAY_TEST Inhibition of Fungal Growth; detection method Resazurin; Absorption (OD600-OD570); plate type 384well; NBS; CORNING #3640", "units": {"Inhibition": "%"}, "values": [{"compound": "CC[C@H](C)C(=O)O[C@H]1C[C@H](O)C=C2C=C[C@H](C)[C@H](CC[C@@H](O)C[C@@H](O)CC(=O)[O-])[C@H]21.[Na+]", "note": "[PRAVASTATIN SODIUM]", "Inhibition": -0.35}, {"compound": "O=C1C(c2c(O)[nH]c3ccccc23)=Nc2ccccc21", "Inhibition": -4.77}, {"compound": "CNCCCCOc1ccccc1Cc1ccccc1.Cl", "Inhibition": -8.24}, {"compound": "CO[C@H]1O[C@@H]2O[C@@]3(C)CC[C@H]4[C@H](C)CC[C@@H]([C@H]1C)[C@@]24OO3", "Inhibition": 6.04}, {"compound": "C[C@]12CC[C@@H]3c4ccc(O)cc4CC[C@H]3[C@@H]1CC[C@@H]2O", "note": "[ESTRADIOL]", "Inhibition": -4.05}, {"compound": "CNCC[C@H](Oc1cccc2ccccc12)c1cccs1.Cl", "note": "[DULOXETINE HYDROCHLORIDE]", "Inhibition": -2.99}, {"compound": "Nc1c2c(nc3c1CCC3)CCCC2", "note": "[IPIDACRINE]", "Inhibition": -0.69}, {"compound": "C[C@H]1[C@@H](OC(=O)CCC(=O)O)O[C@@H]2O[C@@]3(C)CC[C@H]4[C@H](C)CC[C@@H]1[C@@]24OO3", "Inhibition": -1.11}, {"compound": "CCS(=O)(=O)CCn1c([N+](=O)[O-])cnc1C", "note": "[TINIDAZOLE]", "Inhibition": -11.27}, {"compound": "CC(Cc1ccc(O)c(O)c1)(NN)C(=O)O.O", "note": "(configuration not stated)", "Inhibition": -6.03}, {"compound": "COc1ccc2cc([C@H](C)C(=O)[O-])ccc2c1.[Na+]", "note": "[NAPROXEN SODIUM]", "Inhibition": -1.8}, {"compound": "C[C@]12CCC(=O)C=C1CC[C@@H]1[C@@H]2[C@@H](O)C[C@@]2(C)[C@H]1CC[C@]2(O)C(=O)COC(=O)CCC(=O)O", "note": "[HYDROCORTISONE HEMISUCCINATE ANHYDROUS]", "Inhibition": 6.86}, {"compound": "CC(C)(C)NCC(O)COc1cccc2c1CC(O)C(O)C2", "note": "(configuration not stated) [NADOLOL]", "Inhibition": -8.66}, {"compound": "COc1ccc(/C=C/C(=O)Nc2ccccc2C(=O)O)cc1OC", "Inhibition": 4.45}, {"compound": "CN(C)CC[C@@H](c1ccc(Br)cc1)c1ccccn1.O=C(O)/C=C\\C(=O)O", "note": "[DEXBROMPHENIRAMINE MALEATE]", "Inhibition": -3.8}, {"compound": "O=C(NCCN1CCOCC1)c1ccc(Cl)cc1", "note": "[MOCLOBEMIDE]", "Inhibition": -2.98}, {"compound": "C[n+]1ccccc1/C=N/O.[Cl-]", "note": "[PRALIDOXIME CHLORIDE]", "Inhibition": -2.73}, {"compound": "COc1cc(C)c(/C=C/C(C)=C/C=C/C(C)=C/C(=O)O)c(C)c1C", "note": "[ACITRETIN]", "Inhibition": -7.56}, {"compound": "CN(C)CCOC(c1ccc(Cl)cc1)c1ccccn1.O=C(O)/C=C\\C(=O)O", "note": "(configuration not stated) [CARBINOXAMINE MALEATE]", "Inhibition": 0.28}, {"compound": "Cc1ncc([N+](=O)[O-])n1CC(O)CCl", "note": "(configuration not stated) [ORNIDAZOLE]", "Inhibition": -1.25}, {"compound": "CC1(C)O[C@@H]2C[C@H]3[C@@H]4C[C@H](F)C5=CC(=O)C=C[C@]5(C)[C@H]4[C@@H](O)C[C@]3(C)[C@]2(C(=O)CO)O1", "note": "[FLUNISOLIDE]", "Inhibition": -6.19}, {"compound": "Cc1ccc(-c2cc(C(F)(F)F)nn2-c2ccc(S(N)(=O)=O)cc2)cc1", "note": "[CELECOXIB]", "Inhibition": 0.77}, {"compound": "CC(=O)OCC(=O)[C@@]1(O)CC[C@H]2[C@@H]3CCC4=CC(=O)C=C[C@]4(C)[C@H]3[C@@H](O)C[C@@]21C", "note": "[PREDNISOLONE ACETATE]", "Inhibition": -1.37}, {"compound": "C=C(CC)C(=O)c1ccc(OCC(=O)O)c(Cl)c1Cl", "note": "[ETHACRYNIC ACID]", "Inhibition": -8.91}, {"compound": "CCC1(c2ccccc2)C(=O)NCNC1=O", "note": "[PRIMIDONE]", "Inhibition": 0.81}, {"compound": "CC(=O)CCCCn1c(=O)c2c(ncn2C)n(C)c1=O", "note": "[PENTOXIFYLLINE]", "Inhibition": -7.44}, {"compound": "NC(=O)c1cnccn1", "note": "[PYRAZINAMIDE]", "Inhibition": -9.58}]}]}
